# Laboratory results taken from PubChem BioAssay (EPA / NIEHS).
# Results filed as inconclusive are left out. Calls of active or inactive are those of the source. How the source made its calls, unless noted: active means hit-call score of the fitted dose curve at least 0.9, where 1 is the maximum; inconclusive means response in the unintended direction; inactive means score below 0.9.
# How the values were obtained:
# [1] = VALA_TUBIPS_Antagonist_TubuleLength: VALA Sciences human iPS-derived Endothelial Tubule Formation (TUBIPS) Antagonist Assay (AID 2284313)
# In short: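 Tubule length was quantified by high-content imaging of CD31- and nuclear-stained cells, with 0.1% DMSO as neutral and 100 uM suramin as inhibition control. Compounds were applied for 3 days, in 10 ng/ml VEGF, to cultures pre-grown 3 days.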
# [2] = VALA_MIGHUV2_CellCount: Viability Assessment in the VALA Sciences human Umbilical Vein Endothelial Cell Migration (MIGHUV) Assay, Area of Scratch Wound after Recovery (AID 2284314)
# Experimental: VALA_MIGHUV2_BCatenin is a cell-based, multiplexed assay that uses umbilical vein-derived endothelial cells (HUVEC). Measurements were taken 24 hours after chemical dosing in a 96-well plate.VALA_MIGHUV2_CellCount is the one of two assay components measured from the VALA_MIGHUV2 assay. It is designed to make measurements of viability, a form of viability reporter, as detected with fluorescence intensity signals by HCS Fluorescent Imaging technology. Data from the assay component VALA_MIGHUV2_CellCount was analyzed at the endpoint, VALA_MIGHUV2_CellCount, in the positive analysis fitting direction relative to DMSO as the negative control and baseline of activity. Using a type of viability reporter, loss-of-signal activity can be used to understand viability. To generalize the intended target to other relatable targets, this assay endpoint is annotated to the cell cycle intended target family, where the subfamily is cell count.
# Cells were seeded on 384-well microplates (day-0) at a density of 9000 cells per well for detection of wound area recovery or 4000 cells per well for detection of beta-catenin (CTNB) immunoreactivity and incubated in Endothelial Cell Growth Medium (CAI, San Diego; catalog 211-500). After 24 hours of culture, the HUVEC plates were scratched using a custom scratch head with the Bravo liquid handling system. This created a 'wound' area without cells in each well. […]
# [3] = tested on: IYD (gene 389434); test: CCTE_GLTED_hIYD: CCTE's human Iodotyrosine Deiodinase (xIYD) Inhibition Assay, Great Lakes Toxicology and Ecology Division (GLTED) Lab (AID 2284317);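 further: cell-free human IYD enzyme made in baculovirus insect cells; iodide freed from monoiodotyrosine measured by cerium arsenite color change at 420 nm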
# In short: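 Deiodination of MIT by insect-cell-produced human IYD is measured after a 3 h incubation with test chemical. Free iodide passes through a Dowex column and accelerates Sandell-Kolthoff Ce4+ reduction, read at 420 nm; run in triplicate.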
# [4] = CCTE_Deisenroth_5AR_NBTE_donor: CCTE's 5alpha-reductase NanoBRET Target Engagement Assay […], Deisenroth Lab (AID 2284319; active means hit-call score of the fitted dose curve at least 0.9, where 1 is the maximum; inactive means score below 0.9); conditions: actives raise or lower the signal
# In short: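 SRD5A2-NanoLuc, HEK293T, 20 h expression. Chemical 10 nM - 29.9 uM, 8 conc, duplicate; 3 h preincubation + 2 h testosterone tracer. Nano-Glo substrate plus extracellular NanoLuc inhibitor; donor lum 460 nm. DMSO baseline, bidirectional fit.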
# [5] = CCTE_Deisenroth_5AR_NBTE_acceptor: CCTE's 5alpha-reductase NanoBRET Target Engagement Assay - Autofluorescence Screen, Deisenroth Lab (AID 2284321; active means hit-call score of the fitted dose curve at least 0.9, where 1 is the maximum; inactive means score below 0.9;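 further: compound fluorescence in the acceptor channel under 460 nm excitation flags autofluorescence artifacts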); conditions: actives raise or lower the signal
# In short: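 Acceptor fluorescence intensity was read as an artifact-detection endpoint. Test chemicals at an assumed nominal 100 uM were excited at 460 nm across three independent runs. Activity was fitted bidirectionally against DMSO.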
# [6] = tested on: SRD5A2 (gene 6716); test: CCTE_Deisenroth_5AR_NBTE_ratio: CCTE's 5alpha-reductase NanoBRET Target Engagement Assay - Ratio, Deisenroth Lab (AID 2284322; active means hit-call score of the fitted dose curve at least 0.9, where 1 is the maximum; inactive means score below 0.9); conditions: actives raise or lower the signal
# In short: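 HEK293T cells transiently expressing an SRD5A2-NanoLuc fusion (20 h post-transfection) were exposed to test chemical (10 nM - 29.9 uM, 8 points) for 3 h, then testosterone tracer for a further 2 h. Acceptor/donor BRET ratio was fitted bidirectionally against DMSO baseline.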
# [7] = VALA_TUBHUV_Antagonist_TubuleLength: VALA Sciences human Umbilical Vein Endothelial Tubule Formation (TUBHUV) Antagonism Assay (AID 2284325)
# In short: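 Tubule length was imaged via CD31 immunofluorescence after a further 3-day compound exposure in 10 ng/ml VEGF, following 3-day pre-culture of HUVEC with HDF at 1:3. Vehicle 0.1% DMSO; suramin (100 uM) inhibition control.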
# [8] = VALA_MIGHUV2_Bcatenin: VALA Sciences human Umbilical Vein Endothelial Cell Migration (MIGHUV) Assay, Nuclear Translocation of beta-Catenin after Recovery (AID 2284315)
# Experimental: VALA_MIGHUV2_BCatenin is a cell-based, multiplexed assay that uses umbilical vein-derived endothelial cells (HUVEC). Measurements were taken 24 hours after chemical dosing in a 96-well plate.VALA_MIGHUV2_Bcatenin is the one of two assay components measured from the VALA_MIGHUV2 assay. It is designed to make measurements of nuclear translocation of CTNB, a form of morphology reporter, as detected with fluorescence intensity signals by HCS Fluorescent Imaging technology.Data from the assay component VALA_MIGHUV2_BCatenin was analyzed at the endpoint, VALA_MIGHUV2_BCatenin, in the positive analysis fitting direction relative to DMSO as the negative control and baseline of activity. Using a type of morphology reporter, gain-of-signal activity can be used to understand developmental effects. To generalize the intended target to other relatable targets, this assay endpoint is annotated to the neurodevelopment intended target family, where the subfamily is migration.
# Cells were seeded on 384-well microplates (day-0) at a density of 9000 cells per well for detection of wound area recovery or 4000 cells per well for detection of beta-catenin (CTNB) immunoreactivity and incubated in Endothelial Cell Growth Medium (CAI, San Diego; catalog 211-500). After 24 hours of culture, the HUVEC plates were scratched using a custom scratch head with the Bravo liquid handling system. This created a 'wound' area without cells in each well. Test chemical was added within 30 min, each tested in 3-replicates across a 6-point concentration response (0.1 % DMSO vehicle control). 'ScratchOnly' Plates were incubated for a 24 h 'wound recovery' period and then fixed with 4% paraformaldehyde. Hoechst dye was used to visualize cell nuclei in the wound area, and CTNB immunofluorescence for visualizing CTNB-positive nuclei (beta-Catenin (L54E2) Mouse mAb (IF Preferred) 2677; Cell Signaling Technology, Danvers, MA). […]
# [9] = VALA_MIGHUV2_WoundArea: VALA Sciences human Umbilical Vein Endothelial Cell Migration (MIGHUV) Assay, Area of Scratch Wound after Recovery (AID 2284316)
# In short: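 Wound-area endpoint read by fluorescence imaging of Hoechst-stained nuclei after a 24 h recovery period following scratch of HUVEC monolayers (9000 cells/well). Chemicals dosed within 30 min post-scratch, triplicate 6-point series, 0.1% DMSO vehicle; Cytochalasin D positive control.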
# [10] = CCTE_Mundy_HCI_iCellGluta_NOG_NeuriteLength: CCTE's Neurite Outgrowth Assay in iCellGluta cells for Neurite Length, Mundy Lab (AID 2284318)
# In short: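 Automated high-content imaging of betaIII-tubulin (Alexa Fluor-488) and Hoechst-stained cells gave neurite length, normalized to the DMSO baseline.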
smiles,measurement,setting,value
CC(C)CCCCCCc1ccc(O)cc1,outcome,[1],inactive
same,outcome,[2],inactive
same,AC50,[3],48.4 µM (active)
same,outcome,[4],inactive
same,outcome,[5],inactive
same,outcome,[6],inactive
same,outcome,[7],inactive
N[C@@H](Cc1cc(I)c(Oc2ccc(O)c(I)c2)c(I)c1)C(=O)O,outcome,[1],inactive
same,outcome,[8],inactive
same,outcome,[7],inactive
CCOC(=O)C(C)Oc1ccc(Oc2nc3ccc(Cl)cc3o2)cc1 (stereo not given),outcome,[3],inactive
S=C(S)NCCNC(=S)S.[Mn+2].[S-]C([S-])=NCCN=C([S-])[S-].[Zn+2],outcome,[1],inactive
same,outcome,[8],inactive
same,outcome,[9],inactive
same,outcome,[10],inactive
same,outcome,[7],inactive
CC1(C)C(C=C(Cl)Cl)C1C(=O)OCc1cccc(Oc2ccccc2)c1 (stereo not given),outcome,[4],inactive
same,outcome,[5],inactive
same,outcome,[6],inactive
O=C(O)c1ccccc1,outcome,[4],inactive
same,outcome,[5],inactive
same,outcome,[6],inactive
CCCN(CCC)C(=O)SCC,outcome,[10],inactive
CCN(CC)C(=O)c1cccc(C)c1,AC50,[10],50.5 µM (active)
Cc1nn(C)c(Oc2ccccc2)c1C=NOCc1ccc(C(=O)OC(C)(C)C)cc1,AC50,[10],0.353 µM (active)
CC(C)(c1ccc(O)cc1)c1ccc(O)cc1,outcome,[1],inactive
same,outcome,[2],inactive
same,outcome,[8],inactive
same,outcome,[9],inactive
same,outcome,[3],inactive
same,AC50,[7],75.1 µM (active)
O=C(Nc1ccc([N+](=O)[O-])cc1Cl)c1cc(Cl)ccc1O,outcome,[4],inactive
same,outcome,[5],inactive
same,outcome,[6],inactive
C#CCOC(=O)[C@@H](C)Oc1ccc(Oc2ncc(Cl)cc2F)cc1,AC50,[10],22 µM (active)
